Test results from paper PMC5540273 (PLoS ONE, 2017).

How the values were obtained:
Settings in all cases: concentration: 1 μM, replicates: in singlicate; n = 1
[1] = tested on: T1, PKAC-alpha
T1 construct: gene PRKACA

[2] = tested on: T2, PKAC-beta
T2 construct: gene PRKACB

[3] = tested on: PKMYT1
[4] = tested on: PKN1
[5] = tested on: PKN2
[6] = tested on: PLK1
[7] = tested on: PLK2
[8] = tested on: PLK3
[9] = tested on: PLK4
[10] = tested on: PRKCD
[11] = tested on: PRKCE
[12] = tested on: PRKCH
[13] = tested on: PRKCI
[14] = tested on: PRKCQ
[15] = tested on: PRKD1
[16] = tested on: PRKD2
[17] = tested on: PRKD3
[18] = tested on: PRKG1
[19] = tested on: PRKG2
[20] = tested on: T3, PRKR
T3 construct: gene EIF2AK2
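Further: KINOMEscan kinase panel screen.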

| Compound | %Inh [1] [%] | %Inh [2] [%] | %Inh [3] [%] | %Inh [4] [%] | %Inh [5] [%] | %Inh [6] [%] | %Inh [7] [%] | %Inh [8] [%] | %Inh [9] [%] | %Inh [10] [%] | %Inh [11] [%] | %Inh [12] [%] | %Inh [13] [%] | %Inh [14] [%] | %Inh [15] [%] | %Inh [16] [%] | %Inh [17] [%] | %Inh [18] [%] | %Inh [19] [%] | %Inh [20] [%] |
| --- | --- | --- | --- | --- | --- | --- | --- | --- | --- | --- | --- | --- | --- | --- | --- | --- | --- | --- | --- | --- |
| Cc1nnc(-c2ccc3ncn(-c4ccc(S(C)=O)cc4)c3c2)o1 (stereo not shown) | 12 | 0 | 0 | 0 | 0 | 0 | 0 | 9 | 14 | 0 | 3 | 4 | 0 | 3 | 0 | 35 | 0 | 0 | 13 | 0 |
| O=C(NCCNc1ccnc(Nc2ccc(F)cc2)n1)Nc1ccc2c(c1)OCO2 [GSK1379882] | 0 | 0 | 0 | 23 | 0 | 4 | 0 | 0 | 4 | 0 | 13 | 16 | 0 | 3 | 0 | 7 | 0 | 0 | 0 | 9 |
| COc1cc2ncn(-c3cc(OCc4ccc(S(C)(=O)=O)cc4)c(C(N)=O)s3)c2cc1OC [GW869979] | 0 | 0 | 0 | 8 | 0 | 98.3 | 98.9 | 92.3 | 3 | 0 | 20 | 0 | 12 | 0 | 0 | 0 | 18 | 0 | 0 | 0 |
| O=C1NC(=O)C(c2ccccc2)=C1Nc1cccc(O)c1 [SB-390534] | 0 | 5 | 0 | 0 | 21 | 0 | 20 | 27 | 11 | 5 | 17 | 0 | 9 | 0 | 0 | 3 | 0 | 8 | 2 | 100 |
| COc1cc2nccc(Nc3ccc(OCc4ccc(NC(C)=O)cc4)cc3)c2cc1OC.Cl [GW440135] | 0 | 0 | 0 | 44 | 0 | 12 | 0 | 0 | 0 | 11 | 10 | 14 | 0 | 0 | 0 | 11 | 2 | 10 | 0 | 0 |
| OCCCNc1nccc(-c2c(-c3cccc(C(F)(F)F)c3)nn3cc(C(F)(F)F)ccc23)n1 [GW630813] | 0 | 0 | 0 | 0 | 0 | 0 | 0 | 0 | 12 | 0 | 7 | 10 | 0 | 0 | 22 | 10 | 0 | 0 | 0 | 8 |
| COc1cccc(C2=C(N(C)c3ccccc3)C(=O)NC2=O)c1 [SB-334865] | 0 | 0 | 1 | 0 | 0 | 0 | 0 | 0 | 17 | 0 | 25 | 5 | 7 | 0 | 6 | 0 | 10 | 0 | 0 | 0 |
| Cc1nc(N(C)[C@H]2CN(C(=O)CC#N)CC[C@H]2C)c2cc[nH]c2n1 | 17 | 0 | 4 | 0 | 12 | 0 | 5 | 0 | 0 | 2 | 0 | 8 | 9 | 10 | 0 | 1 | 66 | 2 | 0 | 5 |
| CCc1ccc(-c2ccc3c(c2)-c2nn(C)cc2S(=O)(=O)N3C)cc1 | 0 | 0 | 0 | 0 | 0 | 8 | 0 | 56 | 0 | 14 | 0 | 0 | 18 | 10 | 0 | 13 | 0 | 0 | 0 | 0 |
| Nc1n[nH]c2ncc(-c3ccccc3)cc12 [SB-517081] | 0 | 0 | 2 | 0 | 0 | 0 | 11 | 0 | 15 | 0 | 16 | 72 | 21 | 3 | 4 | 0 | 0 | 0 | 0 | 0 |
| COc1ccc(-n2cnc3c(N)ncnc32)cc1 [SKF-97236] | 0 | 19 | 17 | 46 | 0 | 18 | 3 | 2 | 1 | 9 | 0 | 23 | 28 | 0 | 0 | 1 | 5 | 14 | 33 | 0 |
